Measurements from PubChem BioAssay.
Values joined by “and” are separate entries in the source; they are usually repeats but may differ in a detail not shown here. Equal values may be shown once. Active and inactive are the calls of the source. Rule as the data show it, unless noted: active = parasite load remaining mostly below about 12% (no sharp cut-off); inactive = mostly above about 10%.

Experiments:
[1] = P. berghei load reduction in hepatocytes – cell-based, HepG2, luciferase luminescence, HepG2 viability, primary screen (AID 624349);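 also: 100% = mean of DMSO negative control wells on the same plate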; details: P. berghei liver stage in HepG2, luciferase luminescence, concentration not given here; parasite load remaining: stronger effect = lower value; viability: measured here: HepG2 viability without parasites
[2] = Wnt pathway potentiators raising nuclear beta-catenin – imaging, WNT3A-conditioned medium, mouse C2C12, NPC library, primary screen (AID 1117326; in the data active = nuclear beta-catenin stimulation mostly above about 4.2%, no sharp cut-off; inactive = mostly below about 10%); details: stronger effect = higher value
[3] = stimulators of insulin release from INS-1E, primary screen, cell-based, 5 mM glucose, NPC library (AID 1117329;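 active = compound raises insulin release from rat beta cells at 5 mM glucose, no numeric limit stated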); details: rat INS-1E insulin secretion, at 10 µM, stronger effect = higher value
[4] = growth inhibition of GSK3B-pretreated HCT116 cells – cell-based, CellTiter-Glo, 0.2 to 20 µM (AID 1117336;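 active = compounds lowering colon cancer cell viability after pretreatment blocking the GSK3B kinase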); details: HCT116 viability after GSK3B inhibitor, at 20 µM, stronger effect = higher value
[5] = inhibition of endothelial tube formation, primary screen, imaging, VEGF stimulated, CD31 staining, tube area, NPC library (AID 1117340;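 active = compound that reduces growth-factor-driven endothelial tube area in a mixed cell culture, no cutoff stated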); details: VEGF-stimulated ADSC/ECFC co-culture, at 10 µM, stronger effect = higher value
[6] = GLP1 release stimulators, primary, NCI-H716, NPC library (AID 1117341;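 active = compound raises GLP1 secretion from the human gut endocrine cells, with no numeric limit stated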); details: NCI-H716 cells, at 10 µM, stronger effect = higher value
[7] = HCT116 colon cancer cell growth inhibition, primary screen, CellTiter-Glo luminescence, NPC library (AID 1117342;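 active = compounds that lower survival of HCT116 colon cancer cells in the luminescence readout, no numeric limit stated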); details: at 20 µM (top of the series)
[8] = reduced SW480 viability measured with CellTiter-Glo, NPC library, primary (AID 1117343;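 active = compounds that lower viability of the colon cancer cells in the luminescence readout, with no numeric limit stated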); details: CellTiter-Glo luminescence; at 20 µM (top of the series)
[9] = NPC library primary testing for decreased DLD-1 cell viability via CellTiter-Glo (AID 1117346;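 active = compounds that lower survival of DLD-1 colon cancer cells in the luminescence readout, no cutoff given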); details: DLD-1 viability, CellTiter-Glo luminescence; at 20 µM (top of the series)
[10] = biological target: 6-phosphogluconate dehydrogenase, decarboxylating (Homo sapiens) (UniProt P52209); assay: inhibition of human phosphogluconate dehydrogenase – biochemical, recombinant enzyme, NADPH absorbance, primary screen (AID 1159550;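 active = at least 20% inhibition of 6-phosphogluconate dehydrogenase activity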); details: recombinant 6PGD, NADPH absorbance 341 nm; at 10 µM; stronger effect = higher value
[11] = tested on: Hepatitis C virus NS3 helicase; assay: blockers of NS3h binding to ssDNA – biochemical, fluorescence polarization, LOPAC1280 library, primary screen (AID 687035; in the data active = inhibition above about 37%); details: Purified HCV NS3 helicase, Cy5-dT15 ssDNA binding fluorescence polarization; stronger effect = higher value; concentration not given here
[12] = compounds altering Cy5-DNA-NS3h complex signal – biochemical, LOPAC1280, artefact control for HCV NS3 helicase inhibitor project (AID 687037; call rule not given here); details: Cy5-DNA-NS3h complex fluorescence interference counterscreen

Chain of 6-phosphogluconate dehydrogenase, decarboxylating (Homo sapiens) (P52209 whole entry, looked up): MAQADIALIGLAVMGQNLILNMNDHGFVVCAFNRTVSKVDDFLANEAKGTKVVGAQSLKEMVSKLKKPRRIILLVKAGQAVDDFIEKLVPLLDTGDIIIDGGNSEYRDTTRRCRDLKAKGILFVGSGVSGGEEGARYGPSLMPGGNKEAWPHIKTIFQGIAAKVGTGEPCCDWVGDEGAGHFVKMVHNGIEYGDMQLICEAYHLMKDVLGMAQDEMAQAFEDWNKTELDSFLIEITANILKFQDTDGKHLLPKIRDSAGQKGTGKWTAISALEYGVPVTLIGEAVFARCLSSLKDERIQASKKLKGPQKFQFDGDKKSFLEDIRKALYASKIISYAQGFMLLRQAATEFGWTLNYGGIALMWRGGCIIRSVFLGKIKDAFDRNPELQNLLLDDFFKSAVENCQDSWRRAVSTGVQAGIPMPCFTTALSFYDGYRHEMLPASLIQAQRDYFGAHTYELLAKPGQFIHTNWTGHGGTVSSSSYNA

Structure (SMILES): CCCCC1C(=O)N(c2ccccc2)N(c2ccc(O)cc2)C1=O (configuration not stated)
- parasite load remaining [1]: 75.4% (inactive) and 73.9% (inactive) and 45.8% (inactive)
- viability [1]: 80.4% and 71.7% and 90.8%
- nuclear beta-catenin stimulation ([2]; at 10 µM): 66.2% (active)
- nuclear beta-catenin stimulation ([2]; stimulation, at 2 µM): 2.3%
- insulin secretion stimulation [3]: -0.2% (inactive)
- viability decrease [4]: 6.7% (inactive)
- tube area decrease [5]: 50.3% (active)
- GLP1 secretion stimulation [6]: 12.4% (inactive)
- inhibition of viability [7]: 57.7% (active)
- viability decrease (inhibition) [8]: 124% (active)
- viability decrease (inhibition) [9]: 101% (active)
- inhibition [10]: -5.96% (inactive)

Structure (SMILES): C[C@H](N)[C@H](O)c1cccc(O)c1
- parasite load remaining [1]: 9.16% (inactive) and 99.4% (inactive) and 51.4% (inactive)
- viability [1]: 46.8% and 91.2% and 209%
- nuclear beta-catenin stimulation ([2]; at 10 µM): -0.7% (inactive)
- nuclear beta-catenin stimulation ([2]; stimulation, at 2 µM): -0.1%
- insulin secretion stimulation [3]: -3.4% (inactive)
- viability decrease [4]: -13.4% (inactive)
- tube area decrease [5]: 12.1% (inactive)
- GLP1 secretion stimulation [6]: -3.4% (inactive)
- inhibition of viability [7]: -3.1% (inactive)
- viability decrease (inhibition) [8]: 37.4% (inactive)
- viability decrease (inhibition) [9]: 1.5% (inactive)
- inhibition [10]: 13.9% (inactive)

Structure (SMILES): CCC[C@H](N[C@@H](C)C(=O)N1[C@H](C(=O)O)C[C@@H]2CCCC[C@@H]21)C(=O)OCC
- parasite load remaining [1]: 98.2% (inactive) and 68.9% (inactive) and 42.7% (inactive)
- viability [1]: 70.3% and 83% and 98.6%
- nuclear beta-catenin stimulation ([2]; at 10 µM): 1.3% (inactive)
- nuclear beta-catenin stimulation ([2]; stimulation, at 2 µM): 0.5%
- insulin secretion stimulation [3]: 2.3% (inactive)
- viability decrease [4]: -3% (inactive)
- tube area decrease [5]: 14.1% (inactive)
- GLP1 secretion stimulation [6]: -2.9% (inactive)
- inhibition of viability [7]: 18.1% (inactive)
- viability decrease (inhibition) [8]: 0% (inactive)
- viability decrease (inhibition) [9]: 6% (inactive)
- inhibition [10]: -5.32% (inactive)

Structure (SMILES): NC(=O)c1ccccc1O
- parasite load remaining [1]: 47.6% (inactive) and 47.5% (inactive)
- viability [1]: 78.6% and 92.9%
- nuclear beta-catenin stimulation ([2]; at 10 µM): 0.9% (inactive)
- nuclear beta-catenin stimulation ([2]; stimulation, at 2 µM): 0.5%
- insulin secretion stimulation [3]: -0.8% (inactive)
- viability decrease [4]: 5.6% (inactive)
- tube area decrease [5]: -13.1% (inactive)
- GLP1 secretion stimulation [6]: 0.3% (inactive)
- inhibition of viability [7]: 10.6% (inactive)
- viability decrease (inhibition) [8]: 27.7% (inactive)
- viability decrease (inhibition) [9]: 0.25% (inactive)
- inhibition [10]: -8.81% (inactive)

Structure (SMILES): C[C@]12CC[C@@H]3c4ccc(O)cc4CC[C@H]3[C@@H]1CCC2=O
- parasite load remaining [1]: 74.7% (inactive) and 24.8% (inactive)
- viability [1]: 91.5% and 73.5%
- inhibition [11]: -4% (inactive)
- fluorescence ratio (interference) [12]: 1 (inactive)
- nuclear beta-catenin stimulation ([2]; at 10 µM): 2.2% (inactive)
- nuclear beta-catenin stimulation ([2]; stimulation, at 2 µM): -0.2%
- insulin secretion stimulation [3]: -1.5% (inactive)
- viability decrease [4]: -6% (inactive)
- tube area decrease [5]: 21.8% (inactive)
- GLP1 secretion stimulation [6]: -1.2% (inactive)
- inhibition of viability [7]: -35.2% (inactive)
- viability decrease (inhibition) [8]: 32.8% (inactive)
- viability decrease (inhibition) [9]: -3.45% (inactive)
- inhibition [10]: -17.4% (inactive)

Structure (SMILES): CC(=O)O[C@]1(C(C)=O)CC[C@H]2[C@@H]3C=C(Cl)C4=CC(=O)[C@@H]5C[C@@H]5[C@]4(C)[C@H]3CC[C@@]21C
- parasite load remaining [1]: 8.85% (inactive)
- viability [1]: 69%
- inhibition [11]: -1% (inactive)
- fluorescence ratio (interference) [12]: 0.9 (inactive)
- nuclear beta-catenin stimulation ([2]; at 10 µM): 1.2% (inactive)
- nuclear beta-catenin stimulation ([2]; stimulation, at 2 µM): 1.7%
- insulin secretion stimulation [3]: -1.4% (inactive)
- viability decrease [4]: 16% (inactive)
- tube area decrease [5]: 10.1% (inactive)
- GLP1 secretion stimulation [6]: 1.2% (inactive)
- inhibition of viability [7]: 29.2% (inactive)
- viability decrease (inhibition) [8]: 48.9% (inactive)
- viability decrease (inhibition) [9]: -4.3% (inactive)
- inhibition [10]: -7.53% (inactive)

Structure (SMILES): O=C(O)CCCCCCCC(=O)O
- parasite load remaining [1]: 102% (inactive) and 78.4% (inactive)
- viability [1]: 69% and 83.5%
- inhibition [11]: 0% (inactive)
- fluorescence ratio (interference) [12]: 0.9 (inactive)
- nuclear beta-catenin stimulation ([2]; at 10 µM): 0.3% (inactive)
- nuclear beta-catenin stimulation ([2]; stimulation, at 2 µM): -0.5%
- insulin secretion stimulation [3]: 0.4% (inactive)
- viability decrease [4]: -10.2% (inactive)
- tube area decrease [5]: 2.7% (inactive)
- GLP1 secretion stimulation [6]: -4.7% (inactive)
- inhibition of viability [7]: -4.13% (inactive)
- viability decrease (inhibition) [8]: 15% (inactive)
- viability decrease (inhibition) [9]: -3.7% (inactive)
- inhibition [10]: -2.42% (inactive)

Structure (SMILES): O=C(Nc1ccc([N+](=O)[O-])cc1Cl)c1cc(Cl)ccc1O
- parasite load remaining [1]: -1.67% (inactive) and -1.04% (inactive) and -2.1% (inactive)
- viability [1]: 26.1% and 53.7% and 67.1%
- inhibition [11]: -2% (inactive)
- fluorescence ratio (interference) [12]: 1 (inactive)
- nuclear beta-catenin stimulation ([2]; at 10 µM): 56.2% (active)
- nuclear beta-catenin stimulation ([2]; stimulation, at 2 µM): 33.1%
- insulin secretion stimulation [3]: -1.7% (inactive)
- viability decrease [4]: 99.7% (active)
- tube area decrease [5]: 103% (active)
- GLP1 secretion stimulation [6]: 3.3% (inactive)
- inhibition of viability [7]: 107% (active)
- viability decrease (inhibition) [8]: 120% (active)
- viability decrease (inhibition) [9]: 102% (active)
- inhibition [10]: 9.61% (inactive)

Structure (SMILES): CCOC(=O)C(C)(C)Oc1ccc(Cl)cc1
- parasite load remaining [1]: 56.5% (inactive) and 51.6% (inactive)
- viability [1]: 100% and 144%
- inhibition [11]: -5% (inactive)
- fluorescence ratio (interference) [12]: 1 (inactive)
- nuclear beta-catenin stimulation ([2]; at 10 µM): 0% (inactive)
- nuclear beta-catenin stimulation ([2]; stimulation, at 2 µM): 1.6%
- insulin secretion stimulation [3]: -0.8% (inactive)
- viability decrease [4]: -28.2% (inactive)
- tube area decrease [5]: -5.8% (inactive)
- GLP1 secretion stimulation [6]: -1.1% (inactive)
- inhibition of viability [7]: -9.77% (inactive)
- viability decrease (inhibition) [8]: 7.5% (inactive)
- viability decrease (inhibition) [9]: -40.7% (inactive)
- inhibition [10]: -1.28% (inactive)

Structure (SMILES): O=C(NC(Cc1cc(=O)[nH]c2ccccc12)C(=O)O)c1ccc(Cl)cc1 (configuration not stated)
- parasite load remaining [1]: 149% (inactive) and 24.1% (inactive)
- viability [1]: 88.8% and 69%
- nuclear beta-catenin stimulation ([2]; at 10 µM): -0.8% (inactive)
- nuclear beta-catenin stimulation ([2]; stimulation, at 2 µM): -1%
- insulin secretion stimulation [3]: 2.6% (inactive)
- viability decrease [4]: -6.2% (inactive)
- tube area decrease [5]: 19.9% (inactive)
- GLP1 secretion stimulation [6]: -0.3% (inactive)
- inhibition of viability [7]: 3.17% (inactive)
- viability decrease (inhibition) [8]: 22.7% (inactive)
- viability decrease (inhibition) [9]: -11.3% (inactive)
- inhibition [10]: 4.66% (inactive)

Structure (SMILES): Oc1cccc(O)c1
- parasite load remaining [1]: 91.2% (inactive) and 38.4% (inactive)
- viability [1]: 77.8% and 101%
- nuclear beta-catenin stimulation ([2]; at 10 µM): -0.3% (inactive)
- nuclear beta-catenin stimulation ([2]; stimulation, at 2 µM): 0.3%
- insulin secretion stimulation [3]: -1.9% (inactive)
- viability decrease [4]: -0.8% (inactive)
- tube area decrease [5]: 21% (inactive)
- GLP1 secretion stimulation [6]: -2.3% (inactive)
- inhibition of viability [7]: 8% (inactive)
- viability decrease (inhibition) [8]: 78.9% (active)
- viability decrease (inhibition) [9]: 2.6% (inactive)
- inhibition [10]: -5.12% (inactive)
